# Measurements published in PubChem BioAssay (Tox21).
# A number with no mark means an inactive call. Calls of active or inactive are those of the source. Calls follow the shape of the dose curve; as a rule, active = well fitted curve in the direction sought with a large enough effect in the repeat runs; inconclusive = weak or mixed curves; inactive = flat fitted curve, though single readings scatter.
# Assay: qHTS assay to test for compound auto fluorescence at 460 nm (blue) in HEK293 cell free culture (AID 720681)
# Conditions: cell-free medium, autofluorescence 405/460 nm (blue); series mostly up to 91.3 µM
# Text: U.S. Tox21 Program National Center for Advancing Translational Sciences [NCATS] NIH Chemical Genomics Center [NCGC] U.S. Environmental Protection Agency [EPA] National Institutes of Environmental Health Sciences [NIEHS] National Toxicology Program [NTP] U.S. Food and Drug Administration [FDA] Tox21 Assay Overview: Compound auto fluorescence often interferes with screening of the compound library against various biological targets and signaling pathways. Some of these compounds may have fluorophoric properties. Such properties may interfere with the assay outputs resulting in false positives and/or negatives. To decrease such complications and ensure the compound activities are relevant in terms of biological response, the Tox21 10K compound library was screened for auto fluorescence. From the fluorophores used as reporter signals in our screening assays, the auto fluorescence equivalencies of compounds against three fluorophores have been evaluated: Triamterene, Fluorescein and Rose Bengal sodium for blue, green and red fluorescence, respectively. The fluorescence intensities were measured using Excitation/Emission wavelengths at 405/460nm, 485/535nm and 540/590nm for blue, green and red labels, respectively. This assay includes the blue fluorescence data.
# Tox21 Assay Protocol Summary: 5 uL of culture medium (DMEM containing 10% FBS) per well was dispensed into black wall/clear bottom 1536-well plates using a Multidrop Combi Dispenser (ThermoFisher Scientific, Waltham, MA). After 23 nL compound or DMSO vehicle was transferred into assay plate by a pintool work station (Kalypsys, San Diego, CA), fluorescence intensities in the assay plates were measured by an Envision (PerkinElmer, Shelton, CT) plate reader using three labels for measuring blue, green and red fluorescence at […] 460, 535 and 590nm respectively.
# % is scaled to controls: 0 for no effect and ±100 for the full control effect.
Structure (SMILES),outcome,"fluorescence, % of fluorescent control"
CN1C(=O)CC(c2ccccc2)C1=O (stereo not given),inactive,
Oc1ccccc1C=NCc1ccccc1,inactive,
CCC/C=C/CO,inactive,
COc1ccc2nc(NC(=O)Nc3ccccc3)sc2c1,inactive,
O=C(C(Cl)Cl)N1CCOC12CCCCC2,inactive,
CCOC(=O)CS,inactive,
CCCCCCOc1ccc(N)cc1,inactive,
CC(C)(C)c1ccc(OC(=O)c2ccccc2O)cc1,inactive,
O=S(=O)(O)C(F)(F)F,inactive,
COc1cc(N)c(Cl)cc1C(=O)NC1CCN(Cc2ccccc2)CC1,,-0.0892% [at 18.6 µM]
CCC(=O)c1ccc2c(c1)N(CCCN(C)C)c1ccccc1S2,inactive,
CCc1nnc(NS(=O)(=O)c2ccc(N)cc2)s1,inactive,
NC/C=C/C(=O)O,inactive,
NC1=NCC2c3ccccc3Cc3ccccc3N12 (stereo not given),inactive,
CCCCC1CCC(=O)O1 (stereo not given),inactive,
CC/C=C\CCOC(=O)CCCCC,inactive,
O=C1CCCCC1C1CCCCC1 (stereo not given),inactive,
CC[C@H]1CC[C@H](NCc2cc3c(cc2OC)[C@H]2C[C@H]2C(=O)N3C)[C@H](c2ccccc2)N1,inactive,
OCCN(CCO)CCN(CCO)CCO,inactive,
Cc1ccccc1C(=O)Nc1ccc(C(=O)N2CCCC(O)c3cc(Cl)ccc32)c(C)c1 (stereo not given),inactive,

Structure (SMILES),outcome,"fluorescence, % of fluorescent control"
CN(CCCN1c2ccccc2CCc2ccccc21)CC(=O)c1ccc(Cl)cc1,inactive,
COc1cc(Cl)ccc1Cl,inactive,
C1CSCCS1,inactive,
CN1[C@@H]2CC[C@H]1CC(OC(=O)c1c[nH]c3ccccc13)C2 (stereo not given in full),inactive,
OCCN1CCN(CCO)CC1,inactive,
CCCCC(=O)O[C@]1(C(=O)CO)[C@H](C)C[C@H]2[C@@H]3CCC4=CC(=O)C=C[C@]4(C)[C@@]3(F)[C@@H](O)C[C@@]21C,inactive,
CC(C)(CO)[C@@H](O)C(=O)NCCC(=O)O,inactive,
COC(=O)c1ccc2cc(C(=O)OC)ccc2c1,,-0.109% [at 18.6 µM]
CC(C)(C)c1cccc(O)c1,inactive,
Cc1c[nH]c(=S)[nH]c1=O,inactive,
Cc1cc2c(s1)Nc1ccccc1N=C2N1CCN(C)CC1,inactive,
CCC(=O)O[C@]1(C(=O)SCF)[C@H](C)C[C@H]2[C@@H]3C[C@H](F)C4=CC(=O)C=C[C@]4(C)[C@@]3(F)[C@@H](O)C[C@@]21C,,0.0707% [at 18.6 µM]
CCCNC(C)C(=O)Nc1c(C)csc1C(=O)OC (stereo not given),,-0.0092% [at 18.6 µM]
O=C(O)c1ccccc1Nc1cc(Cl)ccc1C(=O)O,inactive,
CCCCC(CC)COC(=O)COc1cc(Cl)c(Cl)cc1Cl (stereo not given),inactive,
O=C1C=CC(=O)O1,inactive,
CC(C)O,inactive,
CC(=O)OC1C2(C)CCC(C2)C1(C)C (stereo not given),inactive,
OCc1c2ccccc2cc2ccccc12,inactive,
Clc1cccc(-c2cc(Cl)cc(Cl)c2)c1,inactive,
